The source of these data is PubChem BioAssay (NCATS).

Several values for one entry are separate records, joined by “and”; a condition that tells them apart may be missing. Equal values may be shown once. Results filed as inconclusive are left out. Where a call stands in place of a potency, no number is given. Activity calls are given as the source filed them. Calls come from the whole dose curve; as a rule, active = well fitted inhibition curve with a large enough effect; inconclusive = small, poorly fitted or top-dose-only effect; inactive = flat fitted curve, though single readings scatter.
Note: nearly all actives have a fitted effect of over 65% in size.

In one experiment the target is Glutathione peroxidase 1 (Homo sapiens) (UniProt P07203). Description: Primary qHTS Assay for Inhibitors of Recombinant Selenoprotein Glutathione Peroxidase 1 (GPX1) (AID 1845191). Note: potency is the fitted concentration of half-maximal effect. Conditions: recombinant GPX1, GR-coupled NADPH fluorescence, 15 min; series mostly up to 48.8 µM. Summed up: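 GR-coupled readout: NADPH consumption tracked by fluorescence, ex 340/em 450 nm, at t=0 and after 15 min at RT. Final mix 10 nM GPX1, 1 mM GSH, 0.5 mM CHP, 0.5 mM NADPH, 100 nM GR, 0.01% BSA, following 30 min enzyme–compound preincubation.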
Chain of Glutathione peroxidase 1 (Homo sapiens) (P07203 whole entry, looked up): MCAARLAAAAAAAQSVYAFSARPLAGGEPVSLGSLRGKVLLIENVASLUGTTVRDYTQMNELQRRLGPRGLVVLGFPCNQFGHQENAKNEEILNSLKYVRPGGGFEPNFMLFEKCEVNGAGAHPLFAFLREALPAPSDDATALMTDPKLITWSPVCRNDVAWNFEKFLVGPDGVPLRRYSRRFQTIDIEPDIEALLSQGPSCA
A general note: qHTS replaces the single test concentration by a dilution series.
Take `OCC1NCC(O)C(O)C1O` (stereo unspecified): the Potency result was “inactive”.
Still for that read-out and setting: under `COc1cc(CC(=O)O)ccc1O` stands “inactive”; under `NC[C@@H]1O[C@H](c2ccccc2)Cc2c1ccc(O)c2O`, “inactive”; under `Nc1nc2c(cnn2CCc2ccccc2)c2nc(-c3ccco3)nn12`, “inactive”.
Same read-out and setting: for `Nc1ncnc2c1nc(Sc1ccc(Cl)cc1)n2[C@H]1OC2COP(=O)(O)O[C@@H]2C1O` (stereo partly specified) the value was “inactive”; for `CC(C)(CO)Cc1cc(C(C)(C)C)c(O)c(C(C)(C)C)c1`, “inactive”.
On the same count and under the same terms, under `CCCCCCCCCCCCCCSCC(=O)O` stands “inactive”; under `CC(=O)C(C)=O`, “inactive”; under `Nc1ncnc2c1c(-c1ccc(Oc3ccccc3)cc1)cn2C1CCCC1`, “inactive”.
Regarding `N[C@@H](Cc1ccc(O)c(I)c1)C(=O)O`, the Potency result is “inactive”.
With `COc1ccc(NC(=O)c2ccc(-c3ccc(-c4noc(C)n4)cc3C)cc2)cc1N1CCN(C)CC1`, the Potency result was “inactive”.
Still for that read-out and setting: for `CNc1ncnc2c1ncn2[C@H]1C[C@H](OP(=O)(O)O)[C@@H](COP(=O)(O)O)O1` the value was “inactive”; for `CSC(=N)N`, “inactive”.
The same measure, in the same setting: for `CSC(N)=NCCC[C@H](N)C(=O)O` the value was “inactive”; for `COc1cc(C(O)C(=O)O)ccc1O` (stereo unspecified), “inactive”.
Still for that read-out and setting: for `O=C1C2C=CC=CC2=NC(=S)N1CCN1CCC(=C(c2ccc(F)cc2)c2ccc(F)cc2)CC1` (stereo unspecified) the value was “inactive”; for `c1ccc2c(c1)CCC[C@H]2Nc1nc2ccccc2[nH]1`, “inactive”.
Turning to `O=c1onc2cnc3ccccc3n12`, the Potency result was “inactive”.
Turning to `CC(N)(C(=O)O)c1ccc(C(=O)O)cc1` (stereo unspecified), the Potency entry was “inactive”.
For `CCCCCCCCCCC/C=C\C(C)(C)/C=C\CCCC(=O)O`, the Potency result is “inactive”.
The same measure, in the same setting: for `CC(C)C[C@H](NC(=O)[C@H](O)[C@H](N)Cc1ccccc1)C(=O)O` the value was “inactive”; for `OC[C@H]1NC[C@@H](O)[C@@H]1O`, “inactive”.
Same read-out and setting: for `c1ccc2c(c1)CC(N1CCN(c3cccc4c3OCCO4)CC1)C2` the value was “inactive”; for `Cc1nc(N=Nc2ccc(C(=O)O)cc2)c(COP(=O)(O)O)c(C=O)c1O`, “inactive”.
The same measure, in the same setting: for `N[C@H](C(=O)O)c1cc(O)cc(O)c1` the value was “inactive”; for `NC1CCN(O)C1=O` (stereo unspecified), “inactive”.
With `Cc1nc2c(OCc3ccccc3)cccn2c1CC#N`, the Potency entry was “inactive”.
Same read-out and setting: for `COc1cc([C@@H]2c3cc4c(cc3[C@H](O)C3COC(=O)[C@@H]32)OCO4)cc(OC)c1OC` (stereo partly specified) the value was “inactive”; for `C/C(=C\c1ccc(C(=O)O)cc1)c1ccc2c(c1)C(C)(C)CCC2(C)C`, “inactive”.
The same measure, in the same setting: under `CCCOC(=O)c1c(-c2ccccc2)nc(CC)c(C(=O)SCC)c1CCC` stands “inactive”; under `Cc1cccc(C(=O)NCN2CCN(c3ccccc3C#N)CC2)c1`, “inactive”; under `Cn1ccnc1`, “inactive”.
On the same count and under the same terms, under `NCC(O)(CS(=O)(=O)O)c1ccc(Cl)cc1` (stereo unspecified) stands “inactive”; under `COc1ccc2c(c1)c(CC(=O)O)c(C)n2C(=O)c1ccccc1`, “inactive”; under `NC(=O)c1cc[n+](CC2=C(C(=O)O)N3C(=O)[C@@H](NC(=O)[C@@H](c4ccccc4)S(=O)(=O)[O-])[C@H]3SC2)cc1`, 4.53 µM (active) and 28.2 µM (active).
Turning to `NC1CONC1=O` (stereo unspecified), the Potency result was “inactive”.
The same measure, in the same setting: for `O=C(O)C1CCNCC1` the value was “inactive”; for `O=c1oc(Cl)c(Cl)c2ccccc12`, “inactive”.

For a further experiment, the target named is Phospholipid hydroperoxide glutathione peroxidase GPX4 (Homo sapiens) (UniProt P36969). The experiment in a line: Primary qHTS Assay for Inhibitors of Recombinant Selenoprotein Glutathione Peroxidase 4 (GPX4) (AID 1845192). The following applies: recombinant GPX4, GR-coupled NADPH fluorescence, 15 min; series mostly up to 50 µM. The method in brief: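 Steps: GPX4 plus compound, 30 min RT; add GR/GSH/NADPH master mix; start with cumene hydroperoxide; read 340/450 nm fluorescence at 0 and 15 min. Finals were 200 nM GPX4, 1 mM GSH, 0.5 mM CHP, 0.5 mM NADPH, 100 nM GR.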
Chain of Phospholipid hydroperoxide glutathione peroxidase GPX4 (Homo sapiens) (P36969 whole entry, looked up): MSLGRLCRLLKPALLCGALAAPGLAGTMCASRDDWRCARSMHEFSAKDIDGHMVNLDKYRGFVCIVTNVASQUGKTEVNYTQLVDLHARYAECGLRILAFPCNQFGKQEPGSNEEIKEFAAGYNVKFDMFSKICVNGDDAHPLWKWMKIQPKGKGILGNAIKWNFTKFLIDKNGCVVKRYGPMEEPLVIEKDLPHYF
For the compound `OCC1NCC(O)C(O)C1O` (stereo unspecified), the Potency result was “inactive”.
Turning to `COc1cc(CC(=O)O)ccc1O`, the Potency result was “inactive”.
On the same count and under the same terms, under `NC[C@@H]1O[C@H](c2ccccc2)Cc2c1ccc(O)c2O` stands “inactive”; under `Nc1nc2c(cnn2CCc2ccccc2)c2nc(-c3ccco3)nn12`, “inactive”.
Same read-out and setting: under `Nc1ncnc2c1nc(Sc1ccc(Cl)cc1)n2[C@H]1OC2COP(=O)(O)O[C@@H]2C1O` (stereo partly specified) stands “inactive”; under `CC(C)(CO)Cc1cc(C(C)(C)C)c(O)c(C(C)(C)C)c1`, “inactive”; under `CCCCCCCCCCCCCCSCC(=O)O`, “inactive”.
Still for that read-out and setting: under `CC(=O)C(C)=O` stands “inactive”.
Take `Nc1ncnc2c1c(-c1ccc(Oc3ccccc3)cc1)cn2C1CCCC1`: the Potency entry was “inactive”.
On the same count and under the same terms, under `N[C@@H](Cc1ccc(O)c(I)c1)C(=O)O` stands “inactive”; under `COc1ccc(NC(=O)c2ccc(-c3ccc(-c4noc(C)n4)cc3C)cc2)cc1N1CCN(C)CC1`, “inactive”; under `CNc1ncnc2c1ncn2[C@H]1C[C@H](OP(=O)(O)O)[C@@H](COP(=O)(O)O)O1`, “inactive”.
With `CSC(=N)N`, the Potency result was “inactive”.
On the same count and under the same terms, under `CSC(N)=NCCC[C@H](N)C(=O)O` stands “inactive”.
Still for that read-out and setting: for `COc1cc(C(O)C(=O)O)ccc1O` (stereo unspecified) the value was “inactive”; for `O=C1C2C=CC=CC2=NC(=S)N1CCN1CCC(=C(c2ccc(F)cc2)c2ccc(F)cc2)CC1` (stereo unspecified), “inactive”; for `c1ccc2c(c1)CCC[C@H]2Nc1nc2ccccc2[nH]1`, “inactive”.
On to `O=c1onc2cnc3ccccc3n12`, for which the Potency entry is “inactive”.
Same read-out and setting: under `CC(N)(C(=O)O)c1ccc(C(=O)O)cc1` (stereo unspecified) stands “inactive”.
Consider `CCCCCCCCCCC/C=C\C(C)(C)/C=C\CCCC(=O)O`, for which the Potency entry is “inactive”.
Still for that read-out and setting: under `CC(C)C[C@H](NC(=O)[C@H](O)[C@H](N)Cc1ccccc1)C(=O)O` stands “inactive”.
Still for that read-out and setting: under `OC[C@H]1NC[C@@H](O)[C@@H]1O` stands “inactive”.
On to `c1ccc2c(c1)CC(N1CCN(c3cccc4c3OCCO4)CC1)C2`, for which the Potency result was “inactive”.
Same read-out and setting: for `Cc1nc(N=Nc2ccc(C(=O)O)cc2)c(COP(=O)(O)O)c(C=O)c1O` the value was “inactive”; for `N[C@H](C(=O)O)c1cc(O)cc(O)c1`, “inactive”.
The same measure, in the same setting: under `NC1CCN(O)C1=O` (stereo unspecified) stands “inactive”.
Take `Cc1nc2c(OCc3ccccc3)cccn2c1CC#N`: the Potency entry was “inactive”.
Same read-out and setting: under `COc1cc([C@@H]2c3cc4c(cc3[C@H](O)C3COC(=O)[C@@H]32)OCO4)cc(OC)c1OC` (stereo partly specified) stands “inactive”.
Consider `C/C(=C\c1ccc(C(=O)O)cc1)c1ccc2c(c1)C(C)(C)CCC2(C)C`, for which the Potency result was “inactive”.
On the same count and under the same terms, for `CCCOC(=O)c1c(-c2ccccc2)nc(CC)c(C(=O)SCC)c1CCC` the value was “inactive”; for `Cc1cccc(C(=O)NCN2CCN(c3ccccc3C#N)CC2)c1`, “inactive”.
Still for that read-out and setting: under `Cn1ccnc1` stands “inactive”; under `NCC(O)(CS(=O)(=O)O)c1ccc(Cl)cc1` (stereo unspecified), “inactive”; under `COc1ccc2c(c1)c(CC(=O)O)c(C)n2C(=O)c1ccccc1`, “inactive”.
On the same count and under the same terms, under `NC(=O)c1cc[n+](CC2=C(C(=O)O)N3C(=O)[C@@H](NC(=O)[C@@H](c4ccccc4)S(=O)(=O)[O-])[C@H]3SC2)cc1` stands “inactive”.
In the case of `NC1CONC1=O` (stereo unspecified), the Potency entry was “inactive”.
Same read-out and setting: for `O=C(O)C1CCNCC1` the value was “inactive”.
The same measure, in the same setting: under `O=c1oc(Cl)c(Cl)c2ccccc12` stands “inactive”.
